Screening results from PubChem BioAssay.
UDG counter – Primary qHTS assay for inhibitors of Activation Induced Cytidine Deaminase (AID): UDG Counterscreen signal. 91,000 compounds, 0.14% hits. Uracil-DNA glycosylase. FRET deamination/UDG coupled assay, UDG read, 4 h. Potency, µM (doses to about 115 µM), for inactives: at the highest dose activity change, negative = inhibition, actives largely listed as inhibitors. AID 1347430, 2020; also: nearly all actives have a fitted effect of over 65% in size
AID inhibitor – Primary qHTS assay for inhibitors of Activation Induced Cytidine Deaminase (AID): AID signal. Single-stranded DNA cytosine deaminase (Homo sapiens), Q9GZX7. AID deamination FRET fluorescence, UDG-coupled, 4 h. Potency, µM (titrated, usually from 115 µM), hits mostly inhibitors. 91,000 compounds, 0.32% hits; also: nearly all actives have a fitted effect of over 25% in size
Target sequence (Q9GZX7 whole entry, looked up): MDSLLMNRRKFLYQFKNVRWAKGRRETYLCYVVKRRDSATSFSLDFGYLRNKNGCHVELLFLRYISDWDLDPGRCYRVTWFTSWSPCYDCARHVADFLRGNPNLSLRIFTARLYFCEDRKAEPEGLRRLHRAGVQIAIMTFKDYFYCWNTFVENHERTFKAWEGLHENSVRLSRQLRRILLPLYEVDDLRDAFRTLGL
The depositor's hits bear a star; [ ] = another dose, or the depositor's remark. A selection: hits, their analogues and other compounds. The true share with any hit is near 0.47%. Calls follow the shape of the dose curve; as a rule, active = well fitted curve in the direction sought with a large enough effect; inconclusive = small, poorly fitted or top-dose-only effect, or another doubt; inactive = no such curve, though single readings can be large; an effect the other way counts as inactive or inconclusive. % is scaled to controls: 0 for no effect and ±100 for the full control effect; potency is read from the fitted curve at half-maximal effect.

Results for Cc1ccc(CNC(=O)c2c[nH]n3c(=O)c(Cc4ccc(F)cc4Cl)c(C)nc23)cc1 ?
UDG counter: -7%; AID inhibitor: 71µM*

Results for Cc1ccccc1/C=C(/C#N)c1nc2ccccc2s1 ?
UDG counter: -19%; AID inhibitor: inactive

What do the screens show for `COc1ccccc1OCCCSc1nc(-c2ccc(C(C)(C)C)cc2)nc2cc(=O)[nH]n12`?
UDG counter: 1%; AID inhibitor: inconclusive

Results for COc1ccc(-c2noc(N3CCC(C(=O)N4CCN(c5ccccc5OC)CC4)CC3)n2)cc1 ?
UDG counter: inconclusive; AID inhibitor: inactive

How did O=C(N1CCN(Cc2ccccc2)CC1)C(F)(F)C(F)(F)C(F)(F)C(F)(F)F do in these assays?
UDG counter: -14%; AID inhibitor: inactive

How did COc1cccc(CNC(=O)c2oc3c(c2C)-c2nn(Cc4cccc(Cl)c4)cc2CC3)c1 do in these assays?
UDG counter: -18%[57.5 µM]; AID inhibitor: inconclusive

Results for ClC(/C=N/N1CCN(Cc2ccc(Cl)cc2)CC1)=C/c1ccccc1 ?
UDG counter: -3%; AID inhibitor: inactive

What do the screens show for `NC(=O)COc1cccc(C2CC(=O)Nc3nc(N4CCCCC4)sc32)c1` (stereo unspecified)?
UDG counter: -17%; AID inhibitor: 28µM*

What do the screens show for `Cc1ccc(C)c(CSc2ccc3nnc(CCNS(=O)(=O)c4ccccc4)n3n2)c1`?
UDG counter: 25%; AID inhibitor: inconclusive

Results for CC(C)(C)OC(=O)N1CCC(c2c(C(=O)NCCc3ccccc3)cnn2-c2ccc(F)cc2F)CC1 ?
UDG counter: 51%; AID inhibitor: inconclusive

What do the screens show for `O=S(=O)(NCCc1ncc2ccccn12)c1ccc(Br)cc1`?
UDG counter: -6%; AID inhibitor: inactive

How did Cc1ccc(-n2c(SCC(N)=O)nc3c(c2=O)C2(CCCC2)Cc2ccccc2-3)cc1 do in these assays?
UDG counter: 79µM*; AID inhibitor: inactive

How did COC(=O)C1=C(C)N(C)C(=S)NC1c1ccc(C(C)C)cc1 (stereo unspecified) do in these assays?
UDG counter: -9%; AID inhibitor: inconclusive

How did Cc1ccccc1N1CCN(CCS(=O)(=O)c2ccc(Br)cc2)CC1 do in these assays?
UDG counter: -17%; AID inhibitor: inactive

What do the screens show for `O=S(=O)(NCCc1nnc2ccc(SCc3cccc(Cl)c3)nn12)c1ccccc1`?
UDG counter: 21%; AID inhibitor: 40µM*

What do the screens show for `Cc1ccc(C)c(N2CCN(CCCNC(=O)c3ccc4nc(N5CCC(C)CC5)sc4c3)CC2)c1`?
UDG counter: inconclusive; AID inhibitor: 32µM*

What do the screens show for `Clc1ccc(-c2nc3ccccc3o2)cc1`?
UDG counter: 3%; AID inhibitor: inactive

What do the screens show for `O=C(NCCc1ccc(F)cc1)N1CCc2sccc2C1`?
UDG counter: -5%; AID inhibitor: inactive

What do the screens show for `COc1ccccc1Cc1nc2ccccc2nc1SCC(=O)N1CCCCC1`?
UDG counter: 89µM*; AID inhibitor: inconclusive

Results for Cc1c(Cl)cccc1-n1ncc(C(=O)N2CCN(c3ncccn3)CC2)c1C1CCN(C(=O)OC(C)(C)C)CC1 ?
UDG counter: -9%; AID inhibitor: inactive

Results for CCc1ccc(-n2c(SCc3nc(-c4cc(OC)ccc4OC)no3)nnc2-c2ccccc2)cc1 ?
UDG counter: -22%; AID inhibitor: inconclusive

Results for COc1ccc(OC)c(CN(Cc2ccc(C#N)cc2)C2CC2)c1 ?
UDG counter: 3%; AID inhibitor: inactive

Results for Cn1c(SCc2ccc(F)cc2)nc2ccc(C(=O)NCc3ccc(F)cc3)cc21 ?
UDG counter: 1%; AID inhibitor: 28µM*

How did CCOc1ccc(NC(=O)c2c(-n3cnnn3)sc(C)c2C)cc1 do in these assays?
UDG counter: -4%; AID inhibitor: inactive

Results for O=C(CCS(=O)(=O)c1nc(-c2cccs2)cc(C(F)(F)F)n1)Nc1ccc(OC(F)(F)F)cc1 ?
UDG counter: -24%; AID inhibitor: 10µM*

How did Cc1nc2c(-c3ccccc3)c(C)[nH]n2c(=O)c1Cc1ccc(C(C)C)cc1 do in these assays?
UDG counter: 79µM*; AID inhibitor: inactive

What do the screens show for `CN(C)CCCN(Cc1ccc(Cl)c(Cl)c1)C(=O)/C=C/c1ccncc1`?
UDG counter: -14%; AID inhibitor: inactive

Results for Cc1ccccc1C1/C(=C(\O)c2ccccc2F)C(=O)C(=O)N1c1ccc(CC(=O)O)cc1 (stereo unspecified) ?
UDG counter: 3%; AID inhibitor: inactive

How did COc1ccc(Nc2ncc3c(n2)CCN(Cc2cc(Br)cs2)C3)c(OC)c1 do in these assays?
UDG counter: 89µM*; AID inhibitor: inconclusive

What do the screens show for `CCOC(=O)CSc1nc(-c2ccc(OCC)cc2)cc(C(F)(F)F)c1C#N`?
UDG counter: 1%; AID inhibitor: inactive

What do the screens show for `CCOCCCNC(=O)c1cc2c(-c3ccc(OC)c(OC)c3)nn(C)c2s1`?
UDG counter: 0%; AID inhibitor: inactive

What do the screens show for `CC(c1nc2ccccc2s1)N(C)S(=O)(=O)/C=C/c1ccccc1` (stereo unspecified)?
UDG counter: -22%; AID inhibitor: inactive

How did Cc1cc(NC(=O)CCN2CCN(Cc3cccc4ccccc34)CC2)ccc1Br do in these assays?
UDG counter: 89µM*; AID inhibitor: inconclusive

How did CCOc1ccc(/C=C/C(=O)c2cccc(C#N)c2)cc1OC do in these assays?
UDG counter: -5%; AID inhibitor: inactive

How did Cc1ccccc1-c1nc(CN2CCCC(C(=O)NCc3ccc(Cl)cc3)C2)c(C)o1 (stereo unspecified) do in these assays?
UDG counter: inconclusive; AID inhibitor: inactive

What do the screens show for `COc1ccc(OCc2nc3ccccc3n2Cc2ccc(C(C)(C)C)cc2)cc1`?
UDG counter: -25%; AID inhibitor: inconclusive

What do the screens show for `CCc1ccc(CN(Cc2ccco2)C(=O)c2ccc(OC)cc2)cc1`?
UDG counter: -9%[57.5 µM]; AID inhibitor: 40µM*

Results for Cc1ccc(-c2cccc(N)c2)cc1 ?
UDG counter: 6%; AID inhibitor: inactive

What do the screens show for `Cc1ccc(Cl)cc1N1CCN(C(=O)c2cnc(N3CCOCC3)c3ccccc23)CC1`?
UDG counter: inconclusive; AID inhibitor: 22µM*

Results for CCCC(=O)N1CC(=O)Nc2ccc(Cl)cc2C1c1ccc(F)cc1 (stereo unspecified) ?
UDG counter: -1%; AID inhibitor: inactive

How did COc1ccc2c(c1)CCc1sc(NC(=O)c3cccc(Br)c3)nc1-2 do in these assays?
UDG counter: 2%; AID inhibitor: inactive

What do the screens show for `CCc1nnc(NC(=O)c2nn(Cc3ccccc3)c(=O)c3ccccc23)s1`?
UDG counter: 4%; AID inhibitor: inactive

How did Cn1c(SCc2ccc(F)cc2)nc2ccc(C(=O)NCc3ccc(Cl)cc3)cc21 do in these assays?
UDG counter: -12%; AID inhibitor: inconclusive

What do the screens show for `Cc1nc(-c2ccncc2)[nH]c(=O)c1CC(=O)N(C)C1CCCCC1`?
UDG counter: 3%; AID inhibitor: 28µM*

How did COc1ccc(-c2nn(C)c3sc(C(=O)N4CCN(c5cccc(Cl)c5)CC4)cc23)cc1OC do in these assays?
UDG counter: inconclusive; AID inhibitor: 79µM*

How did COc1cccc(-c2cc(C(F)(F)F)nc(NCc3ccc(F)cc3)n2)c1 do in these assays?
UDG counter: -16%; AID inhibitor: inconclusive
